Sampled rows, rich in hits. Any-hit rate of the full collection: about 19%.
HT1080 IDH1KD tx: qHTS for induction of synthetic lethality in tumor cells producing 2HG: qHTS for the HT-1080-IDH1KD cell line | HT-1080 IDH1 knockdown viability, ATP luminescence, 48 h | Potency, µM (titrated, usually from 46.1 µM), for the others: top-dose activity, negative = toxicity, actives largely listed as cytotoxic | hit rate 2% among 360,000;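 also: potency is read from the fitted curve at half-maximal effect; 0% = DMSO wells and -100% = cell-free medium wells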
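HT-1080-IDH1KD cells (IDH1 knocked down), 750/well in RPMI with 5% FBS, treated with compound 48 h at 37 degrees C. Viability by CellTiter-Glo luminescence, normalised to DMSO and no-cell wells; concentration-response curves classed.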
TDP1 cell CPT: qHTS for Inhibitors of human tyrosyl-DNA phosphodiesterase 1 (TDP1): qHTS in cells in presence of CPT; hit rate 12% among 420,000; Potency, µM (series often up to 46.2 µM), inactives show top-dose activity change, negative = growth inhibition, actives largely listed as inhibitors; chicken DT40 Tdp1-/-;hTDP1 cells + 20 nM CPT, ATP luminescence, 48 h; also: potency is read from the fitted curve at half-maximal effect; nearly all actives have a fitted effect of over 55% in size
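Cell growth measured by CellTiter-Glo luminescence after a minimum 48 h, 37 C compound exposure with 20 nM CPT in Tdp1-knockout DT40 cells stably expressing hTDP1, seeded 400/well; qHTS titration format.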
TDP1 cell noCPT: qHTS for Inhibitors of human tyrosyl-DNA phosphodiesterase 1 (TDP1): qHTS in cells in absence of CPT. Potency, µM (series often up to 46.2 µM), without a hit: at the top dose activity change, negative = growth inhibition, actives largely listed as inhibitors. hit rate 15% among 420,000. DT40 Tdp1-/- hTDP1 cells, no CPT, ATP luminescence, 48 h; also: potency is read from the fitted curve at half-maximal effect; nearly all actives have a fitted effect of over 55% in size
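Cells were dispensed at 400 per well, compounds added by pin tool, plates incubated ≥48 hr at 37 °C, then CellTiter-Glo added for 30 min at room temperature before luminescence reading. Line: DT40 Tdp1-/- complemented with hTDP1; camptothecin omitted.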
IL1B secr inh: qHTS for Inhibitors of Inflammasome Signaling: IL-1-beta AlphaLISA Primary Screen. hit rate 4.7% among 360,000. activity change, % at 57.5 µM. THP-1 LPS/ATP IL-1B secretion, AlphaLISA, 16 h; active compounds read low; in the data active = activity change below about -50%; inconclusive = mostly about -30% to -49%
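THP-1 cells pretreated 1 hr with compounds (up to 57.5 uM final), then stimulated with LPS (250 ng/mL final) plus ATP (1.25 mM final); secreted IL-1B measured by AlphaLISA after 16 hr, decreased signal indicating inhibition.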
HT1080NT lethal: qHTS for induction of synthetic lethality in tumor cells producing 2HG: qHTS for the HT-1080-NT fibrosarcoma cell line. HT-1080-NT fibrosarcoma viability, CellTiter-Glo ATP luminescence, 48 h. Potency, µM (doses to about 46.1 µM), for inactives: top-dose activity, negative = less viability, usual class: cytotoxic. hit rate 1.6% among 360,000;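 also: NT is the 2HG producing partner of a matched IDH1 knockdown line; potency is read from the fitted curve at half-maximal effect; 0% = DMSO-treated cells and -100% = media-only wells without cells; nearly all actives have a fitted effect of over 55% in size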
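Viability by CellTiter-Glo luminescence after 48 h compound exposure at 37C of HT-1080-NT cells (750/well, RPMI, 5% FBS). % activity scaled between DMSO wells and medium-only wells, then curve-fitted and categorized by curve class.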
Numbers without * were called inactive. Unless noted, calls follow the shape of the dose curve; as a rule, active = well fitted curve in the direction sought with a large enough effect; inconclusive = small, poorly fitted or top-dose-only effect, or another doubt; inactive = no such curve, though single readings can be large; an effect the other way counts as inactive or inconclusive. Unless noted, % is scaled to controls: 0 for no effect and ±100 for the full control effect.

Screening CCCCc1c(-c2ccc(OC)cc2)ncn1CCc1ccccc1OC returned HT1080 IDH1KD tx 16.4µM*, TDP1 cell CPT 20.6µM*, TDP1 cell noCPT 23.1µM*, IL1B secr inh -113.7* and HT1080NT lethal 16.4µM*.
For NNc1nc2c(F)cccc2s1 the results were HT1080 IDH1KD tx 2.8%, TDP1 cell CPT inconclusive, TDP1 cell noCPT 14.6µM*, IL1B secr inh 4.8 and HT1080NT lethal -21.7%.
`S=c1[nH]c(-c2ccccc2)cn1/N=C/c1ccncc1` gave HT1080 IDH1KD tx 2.2%, TDP1 cell CPT -1.2%, TDP1 cell noCPT -21.6%, IL1B secr inh -8.7 and HT1080NT lethal -0.1%.
For CC(C)N(C(=O)[C@H]1C[C@H](CC(=O)NCCCn2ccnc2)C(=O)N2CCc3c([nH]c4ccc(Cl)cc34)[C@]12C)C(C)C the results were HT1080 IDH1KD tx -28.2%, TDP1 cell CPT inconclusive, TDP1 cell noCPT 18.4µM*, IL1B secr inh inconclusive and HT1080NT lethal -12.9%.
`CCn1cc(C(=O)N2CCN(c3cc(Cl)ccc3C)CC2)c2cc(OC)c(OC)cc2c1=O` gave TDP1 cell CPT 11.6µM* and TDP1 cell noCPT inconclusive.
`O=C(O)c1ccc(NC(=O)c2ccccc2NC(=O)c2ccccc2Cl)cc1` gave HT1080 IDH1KD tx 4.7%, TDP1 cell CPT 29.5%, TDP1 cell noCPT -0.5%, IL1B secr inh -1.9 and HT1080NT lethal 6.1%.
For O=C(Nc1cccnc1)c1cc(-c2ccccc2)on1 the results were HT1080 IDH1KD tx -16.3%, TDP1 cell CPT -21.2%, TDP1 cell noCPT -25.0%, IL1B secr inh 21.1 and HT1080NT lethal -3.2%.
O=C(CSc1cn(CCNC(=O)c2c(F)cccc2F)c2ccccc12)Nc1ccc(F)cc1 was read as TDP1 cell CPT inconclusive and TDP1 cell noCPT 16.4µM*.
Screening O=C(C1CCN(S(=O)(=O)c2cccc3cccnc23)CC1)N1CCCC1 returned HT1080 IDH1KD tx -6.2%, TDP1 cell CPT -7.0%, TDP1 cell noCPT -5.5%, IL1B secr inh -3.6 and HT1080NT lethal 0.0%.
`COC(=O)c1c(C)[nH]c(C(=O)CN(C)CC(=O)Nc2cccc(F)c2)c1C` gave HT1080 IDH1KD tx -1.6%, TDP1 cell CPT -23.6%, TDP1 cell noCPT 14.6µM*, IL1B secr inh -15.4 and HT1080NT lethal -2.4%.
For COc1ccc(C(=O)Nc2ccc(-n3nncc3-c3ccc(OC)c(OC)c3)cc2)cc1 the results were TDP1 cell CPT 20.6µM* and TDP1 cell noCPT 20.6µM*.
Screening O=C(Cn1ccccc1=O)c1ccc(Cl)cc1 returned HT1080 IDH1KD tx 20.5%, TDP1 cell CPT 2.4%, TDP1 cell noCPT 7.7%, IL1B secr inh -17.1 and HT1080NT lethal 15.5%.
Screening COC(=O)Cn1c(=N)n(CCN2CCCCC2)c2ccccc21 returned HT1080 IDH1KD tx 8.8%, TDP1 cell CPT 2.9%, TDP1 cell noCPT 2.2%, IL1B secr inh -19.0 and HT1080NT lethal 10.3%.
Screening CC1(C(=O)NS(=O)(=O)c2cccc(C#N)c2)CCN1C(=O)C1(c2ccccc2)CC1 (stereo not drawn) returned HT1080 IDH1KD tx 8.5%, TDP1 cell CPT 6.7%, TDP1 cell noCPT -5.3%, IL1B secr inh 19.5 and HT1080NT lethal 5.1%.
For Cc1c(C(=O)NCCc2ccc(S(N)(=O)=O)cc2)sc2nc3n(c(=O)c12)CCCC3 the results were TDP1 cell CPT -3.5% and TDP1 cell noCPT -13.4%.
`O=C(/C=C/c1ccccc1[N+](=O)[O-])OCC(=O)N1CCN(c2ccccc2)CC1` gave HT1080 IDH1KD tx 2.9%, TDP1 cell CPT 20.6µM*, TDP1 cell noCPT inconclusive, IL1B secr inh 2.9 and HT1080NT lethal 6.2%.
